The values below come from PubChem BioAssay (EPA / NIEHS).

Molecules are shown by their SMILES. Results filed as inconclusive are left out. Some structures have more than one record in an assay (separate samples or runs), and their calls can disagree. Active and inactive are the calls of the source. How the source made its calls, unless noted: active means hit-call score of the fitted dose curve at least 0.9, where 1 is the maximum; inactive means score below 0.9.

human Vitamin D Receptor (VDR), VDR (gene 7421), sequence (P11473 whole entry, looked up): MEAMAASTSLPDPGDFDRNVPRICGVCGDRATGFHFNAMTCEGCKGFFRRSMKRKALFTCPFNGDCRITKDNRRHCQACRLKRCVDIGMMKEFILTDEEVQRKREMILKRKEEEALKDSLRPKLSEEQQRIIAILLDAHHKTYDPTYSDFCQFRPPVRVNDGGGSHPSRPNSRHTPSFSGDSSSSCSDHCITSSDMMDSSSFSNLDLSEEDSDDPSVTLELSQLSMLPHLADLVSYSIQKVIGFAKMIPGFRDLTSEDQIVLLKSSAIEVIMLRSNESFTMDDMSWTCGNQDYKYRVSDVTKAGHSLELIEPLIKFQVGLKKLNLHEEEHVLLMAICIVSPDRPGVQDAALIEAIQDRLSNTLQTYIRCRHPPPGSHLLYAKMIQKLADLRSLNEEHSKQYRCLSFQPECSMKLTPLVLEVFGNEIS

Read-out in the first assay: Human Leukocyte Antigen - DR isotype (HLADR), HLA-DRA (gene 3122)
Put plainly: BSK_3C_HLADR: BioMAP Diversity Plus: 3C Assay for Human Leukocyte Antigen - DR isotype (HLADR) Biomarker Activity (AID 2283019).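 On outcome: ELISA of cell-surface HLA-DR on HUVEC 24 h after dosing.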 The conditions noted are these: primary human endothelial cells (HUVEC); actives raise or lower the signal. The procedure, abridged:
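ELISA readout of surface HLA-DR on human umbilical vein endothelium, taken 24 h after chemical treatment. Gain- and loss-of-signal were both fitted relative to DMSO.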
Turning to `OCCN1CCOCC1`, the result was inactive.
For the compound `c1ccc2c(c1)-c1ccc3ccc4cccc5cc-2c1c3c45`, the half-maximal activity concentration (AC50) is 0.621 µM (active).
In the case of `CC(C)(CO)CO`, the result was inactive.
Still for that read-out and setting: under `CC=CC(=O)C1=C(C)C=CCC1(C)C` stands “inactive”.

Read-out in another assay: Interleukin-8 (IL8), CXCL8 (gene 3576)
The assay can be described thus: BSK_3C_IL8: BioMAP Diversity Plus: 3C Assay for Interleukin-8 (IL8) Biomarker Activity (AID 2283020). As to conditions: primary human endothelial cells (HUVEC); actives raise or lower the signal. In outline: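 HUVEC, 3C stimulation; 24 h compound exposure; IL-8 read by ELISA; gain or loss of signal fitted relative to DMSO control.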
As to `OCCN1CCOCC1`, the outcome was inactive.
Same read-out and setting: next, `c1ccc2c(c1)-c1ccc3ccc4cccc5cc-2c1c3c45`: “inactive”.
Same read-out and setting: under `CC(C)(CO)CO` stands “inactive”; under `CC=CC(=O)C1=C(C)C=CCC1(C)C`, “inactive”.

Read-out in another assay: Monokine induced gamma interferon (MIG), CXCL9 (gene 4283)
The assay can be described thus: BSK_3C_MIG: BioMAP Diversity Plus: 3C Assay for Monokine induced gamma interferon (MIG) Biomarker Activity (AID 2283021). The conditions noted are these: primary human endothelial cells (HUVEC); actives raise or lower the signal. The procedure, abridged:
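HUVEC, 3C system; 24 h chemical exposure; MIG by ELISA; bidirectional fit vs DMSO baseline.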
As to `OCCN1CCOCC1`, the result was inactive.
Still for that read-out and setting: next, `c1ccc2c(c1)-c1ccc3ccc4cccc5cc-2c1c3c45`: “inactive”; `CC(C)(CO)CO`: “inactive”; `CC=CC(=O)C1=C(C)C=CCC1(C)C`: “inactive”.

A further assay concerns the target human Vitamin D Receptor (VDR), VDR (gene 7421) (UniProt P11473). Put plainly: ATG_VDR_TRANS: Attagene TRANS-FACTORIAL HepG2 Assay for human Vitamin D Receptor (VDR) (AID 2283022; active means hit-call score of the fitted dose curve at least 0.9, where 1 is the maximum).
Conditions: not given
In outline:
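Steps: transfect HepG2 with GAL4-UAS-driven reporter constructs; dose compounds 24 h; isolate RNA, reverse-transcribe, PCR-amplify with 6-FAM-labelled primer extension and HpaI digestion; quantify fragments by capillary electrophoresis relative to DMSO.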
With `CN(C)C(=O)Nc1ccccc1`, the compound was classed as inactive.
The same measure, in the same setting: next, `CCCCOCC(C)OCC(C)O` (stereo not drawn): “inactive”; `Cc1cc(N)n(-c2ccccc2)n1`: “inactive”; `CCCCOC(=O)C(C)OC(=O)CCC` (stereo not drawn): “inactive”.
Same read-out and setting: under `c1ccc2c(c1)-c1ccc3ccc4cccc5cc-2c1c3c45` stands “inactive”; under `O=C1OCc2ccccc21`, “inactive”; under `CCCC[N+](C)(CCCC)CCCC`, “inactive”.
The same measure, in the same setting: next, `CC(=O)CCc1ccc(O)cc1`: “inactive”; `CC(=N[Si](C)(C)C)O[Si](C)(C)C`: “inactive”; `NS(=O)(=O)c1cc(C(=O)O)c(NCc2ccco2)cc1Cl`: “inactive”.
Turning to `CC(=O)Oc1c(C)c(C)c2c(c1C)CC[C@@](C)(CCC[C@H](C)CCC[C@H](C)CCCC(C)C)O2`, the result was inactive.
The same measure, in the same setting: under `c1coc(CNc2ncnc3nc[nH]c23)c1` stands “inactive”; under `COc1ccc(OC)cc1`, “inactive”.
With `CCC(=O)OC/C=C(\C)CCC=C(C)C`, the compound was called inactive.
Same read-out and setting: next, `CC(C)N(c1ccccc1)C(C)C`: “inactive”; `CCCO`: “inactive”.
The same measure, in the same setting: next, `Nc1cc([N+](=O)[O-])ccc1C(=O)O`: “inactive”; `Cc1ccccc1S`: “inactive”.

Read-out in a further assay: not listed separately
The assay can be described thus: BSK_3C_SRB: Viability Assessment in the BioMAP Diversity Plus: 3C Assay (AID 2283023).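 Further: fitted both ways against DMSO so a hit may be signal rise or drop.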 As to conditions: primary human endothelial cells (HUVEC). In outline:
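Absorbance at 560 nm of sulforhodamine B-stained (0.1%) total protein served as a cytotoxicity readout in human umbilical vein endothelial cells, 24 h after chemical treatment. Signal was fitted bidirectionally relative to DMSO.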
Consider `OCCN1CCOCC1`, for which the outcome was inactive.
The same measure, in the same setting: under `c1ccc2c(c1)-c1ccc3ccc4cccc5cc-2c1c3c45` stands “inactive”.
Same read-out and setting: next, `CC(C)(CO)CO`: “inactive”.
For `CC=CC(=O)C1=C(C)C=CCC1(C)C`, the result was inactive.

Read-out in the next assay: Matrix Metallopeptidase 1 (MMP1), MMP1 (gene 4312)
Put plainly: BSK_BE3C_MMP1: BioMAP Diversity Plus: BE3C Assay for Matrix Metallopeptidase 1 (MMP1) Biomarker Activity (AID 2283024). As to conditions: primary human bronchial epithelial cells; actives raise or lower the signal. In outline:
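ELISA read-out of MMP1 in human lung bronchial epithelial primary cultures, 24 h post-dose; bidirectional curve fit vs DMSO baseline, gain or loss of signal scored.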
As for `OCCN1CCOCC1`, the outcome was inactive.
Regarding `c1ccc2c(c1)-c1ccc3ccc4cccc5cc-2c1c3c45`, the outcome was inactive.
Consider `CC(C)(CO)CO`, for which the outcome was inactive.
Same read-out and setting: next, `CC=CC(=O)C1=C(C)C=CCC1(C)C`: “inactive”.

Read-out in a further assay: not listed separately
The assay can be described thus: BSK_3C_Vis: BioMAP Diversity Plus: 3C Assay for Morphology Visualization (AID 2283025).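 Further: fitted both ways so gain or loss versus DMSO counts.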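 On AC50: light microscopy image of cell morphology used as background control.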 As to conditions: primary human endothelial cells (HUVEC). The procedure, abridged:
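HUVEC, 3C system; light microscopy of morphology at 24 h post-dose. Bidirectional fit vs DMSO baseline. Secondary readout, background-control function.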
For `OCCN1CCOCC1`, the outcome was inactive.
With `c1ccc2c(c1)-c1ccc3ccc4cccc5cc-2c1c3c45`, the AC50 is 4.52 µM (active).
As for `CC=CC(=O)C1=C(C)C=CCC1(C)C`, the outcome was inactive.

Read-out in another assay: Pselectin, SELP (gene 6403)
The assay can be described thus: BSK_4H_Pselectin: BioMAP Diversity Plus: 4H Assay for Pselectin Biomarker Activity (AID 2283026). The conditions noted are these: primary human endothelial cells (HUVEC); actives raise or lower the signal. In outline:
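HUVEC, 24 h chemical exposure; P-selectin read by ELISA. Bidirectional curve fit vs DMSO baseline; gain or loss of signal scored.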
Consider `OCCN1CCOCC1`, for which the outcome was inactive.
The same measure, in the same setting: under `c1ccc2c(c1)-c1ccc3ccc4cccc5cc-2c1c3c45` stands “inactive”.
Consider `CC(C)(CO)CO`, for which the AC50 was 5.64 µM (active) and the outcome was inactive.
For the compound `CC=CC(=O)C1=C(C)C=CCC1(C)C`, the result was inactive.

Read-out in the next assay: not listed separately
Put plainly: BSK_BE3C_SRB: Viability Assessment in the BioMAP Diversity Plus: BE3C Assay (AID 2283028). The conditions noted are these: primary human bronchial epithelial cells. The procedure, abridged: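 Cells (human bronchial epithelial, primary) are treated with chemicals, and after 24 h the parallel cultures are fixed in 10% TCA. These are then stained with 0.1% SRB and read at 560 nm. Gain or loss of signal is fitted relative to DMSO.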
As for `OCCN1CCOCC1`, the outcome was inactive.
Same read-out and setting: under `c1ccc2c(c1)-c1ccc3ccc4cccc5cc-2c1c3c45` stands “inactive”; under `CC(C)(CO)CO`, “inactive”; under `CC=CC(=O)C1=C(C)C=CCC1(C)C`, “inactive”.

Read-out in a further assay: Thrombomodulin, THBD (gene 7056)
The assay can be described thus: BSK_3C_Thrombomodulin: BioMAP Diversity Plus: 3C Assay for Thrombomodulin Biomarker Activity (AID 2283029). As to conditions: primary human endothelial cells (HUVEC); actives raise or lower the signal. In outline: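 HUVEC, 3C conditions; compound 24 h; thrombomodulin by ELISA; bidirectional curve fit vs DMSO baseline; parallel SRB total-protein staining for cytotoxicity.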
As for `OCCN1CCOCC1`, the outcome was inactive.
On the same count and under the same terms, next, `c1ccc2c(c1)-c1ccc3ccc4cccc5cc-2c1c3c45`: “inactive”; `CC(C)(CO)CO`: “inactive”; `CC=CC(=O)C1=C(C)C=CCC1(C)C`: “inactive”.

Read-out in another assay: Urokinase-type plasminogen activator receptor (uPAR), PLAUR (gene 5329)
Put plainly: BSK_4H_uPAR: BioMAP Diversity Plus: 4H Assay for Urokinase-type plasminogen activator receptor (uPAR) Biomarker Activity (AID 2283030). As to conditions: primary human endothelial cells (HUVEC); actives raise or lower the signal. In outline: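 Cell-surface uPAR ELISA signal, measured 24 h after dosing human umbilical vein endothelial cells, was analyzed with bidirectional fitting relative to DMSO. Parallel SRB staining of total protein tracked overt cytotoxicity.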
For the compound `OCCN1CCOCC1`, the result was inactive.
Consider `c1ccc2c(c1)-c1ccc3ccc4cccc5cc-2c1c3c45`, for which the AC50 was 10 µM (active).
In the case of `CC(C)(CO)CO`, the result was inactive.
The same measure, in the same setting: under `CC=CC(=O)C1=C(C)C=CCC1(C)C` stands “inactive”.
